The values that follow come from PubChem BioAssay AID2315 (National Center for Advancing Translational Sciences (NCATS), 2010).

The whole screen tested about 290,000 compounds, of which about 27,000 (9.3%) were called active. No stated cut-off is given here; in the data, active means inhibition mostly above about 28% (no sharp cut-off); inactive means mostly below about 43%. Shown is part of a subset that was picked to be rich in actives.

This test in a line: A qHTS for Small Molecule Inhibitors of Shiga Toxin. Further: 0% is about no effect. The note with it: Vero cells, Shiga toxin protein synthesis inhibition reporter; at 38.7 µM, active compounds read high. In general terms: qHTS replaces the single test concentration by a dilution series.
As to `Cc1ccc(NC(=O)CSc2sc3c(O)cc(=O)[nH]c3c2C#N)cc1C`, the inhibition (as a rule, the change of the read-out against control, counted positive when it falls) was -11.9% (inactive).

In the case of `O=C(CCS(=O)(=O)c1ccc(Br)cc1)NCCc1ccc(Cl)cc1`, the inhibition was -14.4% (inactive). With `CC(=O)c1cc(C#N)c(SCC(=O)Nc2nccs2)nc1C` the figure was 65% (active).

As to `Cc1cc(C)c(OCCN2CC(C)OC(C)C2)c(Br)c1` (stereo not given), the inhibition is 14.6% (inactive). With `CCOc1ccc(C(C)=O)cc1COC(=O)c1cnc(Cl)c(Cl)c1` the figure was 14.4% (inactive); with `CC(C)(C)C(=O)CSc1nc2ccccc2o1`, 113% (active). With `COC(=O)c1cc(NC2c3ccccc3C(=O)N2c2ccc(Cl)cn2)cc(C(=O)OC)c1` (stereo not given) the figure was 27.1% (inactive); with `O=S(=O)(NCCc1csc(-c2ccccc2)n1)c1cccnc1`, 129% (active). With `COc1ccc(S(=O)(=O)NCCc2cc3ccc(C)c(C)c3[nH]c2=O)cc1` the figure was 1.8% (inactive); with `Cc1ccc(C)c(NC(=O)NNC(=O)c2ccc3ccccc3c2O)c1`, -2.25% (inactive). As for `CNC(=O)c1ccc(NC(=O)c2cccc(C(F)(F)F)c2)cc1`, the inhibition was -2.63% (inactive).

As to `Cc1ccc(OCc2cc(C(=O)N(C)CCc3ccccc3)no2)cc1C`, the inhibition is 106% (active).

With `O=C(NC1CCCC1)C(c1ccc(Cl)cc1)N(C(=O)c1csnn1)C1CC1` (stereo not given), the inhibition is 2.36% (inactive).

Turning to `Cc1ccccc1C(CC(=O)c1cccs1)C(C#N)C#N` (stereo not given), the inhibition was 60.4% (active). `CC(C)(C)NC(=O)NC(=O)COC(=O)C1c2ccccc2Oc2ccccc21`: the inhibition was -5.17% (inactive). `O=C(NCc1ccccn1)c1cc(Br)ccc1Cl`: the inhibition was 29.6% (inactive). With `CCOC(=O)NC(=O)/C(C#N)=C\c1ccccc1`, the inhibition is -2.62% (inactive). With `CC(C)c1ccc(NC2CCCN(C(=O)c3ccncc3)C2)cc1` (stereo not given) the figure was -8.11% (inactive); with `O=C(Nc1cccc(Cl)c1N1CCOCC1)c1ccc2c(c1)OCCO2`, 121% (inactive); with `COc1ccc(NC(C(=O)Nc2cccc(C(C)=O)c2)c2ccccc2)cc1` (stereo not given), 27.6% (active). The result for `Cc1cccc(C)c1NC(=O)C(Cl)C(=O)c1ccccc1` (stereo not given) reads -15.6% (inactive); that for `CC(=O)c1cccc(NC(=S)N2CCCC2)c1`, 12.2% (inactive); that for `C/C(=N/NC(=O)C1COc2ccccc2O1)c1ccco1` (stereo not given), 3.3% (inactive). For the compound `COc1ccc(CN2CCN(Cc3ccc(OC)c(OC)c3OC)CC2)cc1`, the inhibition was -4.07% (inactive). With `Cc1cc(C)n(CCC(=O)N2CCN(S(=O)(=O)c3ccc(C)c(C)c3)CC2)n1` the figure was -6.68% (inactive); with `COc1ccc(S(=O)(=O)NNC(=O)Nc2ccc(C)cc2)c(OC)c1`, -5.98% (inactive). With `COc1ccc2c(C)c(CCC(=O)NC3CC3)c(=O)oc2c1C` the figure was 12.7% (inactive); with `COc1ccccc1CN(C)C(=O)c1cc2ccccc2o1`, 5.75% (inactive). As to `O=C(O)/C=C/C(=O)Nc1ccc(F)cc1F`, the inhibition was -11.9% (inactive). The result for `Cc1ccc(C)c(S(=O)(=O)Nc2cc(C)on2)c1` reads -4.53% (inactive); that for `CC(=O)Nc1ccc(/C=N/NC(=O)c2cccs2)cc1`, 97.3% (active).

With `COc1ccc(NC(=O)CCCN2C(=O)C(c3ccccc3)Oc3cccnc32)cc1` (stereo not given), the inhibition was -5.94% (inactive). With `C/C(=N\NC(=O)CC(C)C)c1c(C(F)(F)F)[nH]n(-c2nc3ccccc3s2)c1=O` the figure was 65.9% (active); with `CCCN(CCC)c1ccc(C(O)c2nnc(-c3ccccc3)o2)cc1` (stereo not given), 29.6% (inactive); with `O=C(CCCN1CCc2[nH]c3ccc(F)cc3c2C1)c1ccc(F)cc1`, -5.56% (inactive). With `O=C(NCc1ccccc1)C1CCN(C(=O)Cc2ccccc2)CC1` the figure was -23.8% (inactive).

On to `Cc1cccc(OCC(=O)NCCNC(=O)c2cccnc2)c1`, for which the inhibition is -6.35% (inactive). As to `N/C(=N\OC(=O)Nc1ccc(Cl)c(Cl)c1)c1ncc(C(F)(F)F)cc1Cl`, the inhibition was -18.1% (inactive).

Turning to `Cc1cccc(N2C(=O)c3cccnc3C2=O)c1`, the inhibition is 23.8% (inactive).

With `Cc1ccccc1C(=O)N1CCC(C(=O)Nc2ccc(S(=O)(=O)N(C)C(C)C)cc2)CC1`, the inhibition was 24.6% (inactive). With `CCN(CC)S(=O)(=O)c1ccc(C)c(NC(=O)COc2ccc(Br)cc2Cl)c1` the figure was -7.98% (inactive); with `COc1ccc(-c2csc(Nc3ccc(O)cc3)n2)cc1`, 92.3% (active). On to `Cc1ccc(NNC(=O)c2cccs2)cc1Cl`, for which the inhibition is 22.1% (inactive). With `CC1CCN(S(=O)(=O)c2ccc(NC(=O)C3CC(=O)N(c4ccccc4)C3)cc2)CC1` (stereo not given) the figure was -4.69% (inactive); with `O=C(N/N=C/c1ccc(O)c2ccccc12)c1cccnc1`, 24.3% (inactive); with `Cc1cc2nc(SCCN3CCOCC3)[nH]c2cc1C`, 59.3% (active). The result for `COc1cc(/C=N/N2CCN(c3ccccc3)CC2)ccc1OC(C)=O` reads 23.8% (inactive); that for `CC1CCN(c2ccc(C(=O)Nc3nnc(C4CC4)s3)cc2[N+](=O)[O-])CC1`, 1.09% (inactive).

Turning to `NS(=O)(=O)c1ccc(CCNC(=O)CNC(=O)Cc2ccccc2)cc1`, the inhibition is -4.55% (inactive). As for `Cc1ccc(-c2nnc(SC(C)C#N)n2N)cc1` (stereo not given), the inhibition is 12.2% (inactive).

For the compound `CCOC(=O)N1CCN(C(=O)c2cn(C)c3ccc(S(=O)(=O)N(CC)CC)cc3c2=O)CC1`, the inhibition was 2.57% (inactive). The result for `COCc1c(C(=O)N/N=C(\C)c2ccncc2)nnn1-c1nonc1N` reads -3.05% (inactive). With `NS(=O)(=O)c1ccc(CCNc2nc(C(F)(F)F)nc3ccccc23)cc1`, the inhibition is -9.53% (inactive). With `O=S(=O)(O)c1nc2ccccc2n1Cc1ccc(Cl)cc1Cl` the figure was -6.41% (inactive); with `COc1cc(OC)cc(C(=O)OCC(=O)Nc2sccc2C(N)=O)c1`, -3.26% (inactive); with `Nc1cccc(CCc2nc3ccccc3[nH]2)c1`, 91.8% (active). Turning to `COc1ccc(-c2nc3ccccc3n2CCC(C)C)cc1OC`, the inhibition is -2.89% (inactive).

On to `C=CCn1c(C23CC4CC(CC(C4)C2)C3)n[nH]c1=S`, for which the inhibition is -6.65% (inactive). With `COc1ccc(NC(=O)C(C)SCc2ccccc2)cc1` (stereo not given) the figure was 40.5% (inactive). With `c1ccc(-c2ccc(OCCN3CCOCC3)cc2)cc1` the figure was 86.3% (active). With `Cc1cc2c(cc1S(=O)(=O)CCC(=O)NCc1ccccc1)OCC(=O)N2` the figure was 9.17% (inactive). As for `CCc1ccc(N(C(=O)c2csnn2)C(C(=O)NC2CCCCC2)c2cccnc2)cc1` (stereo not given), the inhibition is 2.03% (inactive).

Take `CCc1ccc(NC(=O)CS(=O)CC(=O)N2CCN(c3ccccc3F)CC2)cc1` (stereo not given): the inhibition is 9.39% (inactive).

Regarding `COc1c(Cl)cc(C(=O)Nc2ccc(Cl)cn2)cc1Cl`, the inhibition was 8.12% (inactive).

In the case of `COc1ccccc1C(=O)Oc1ccc(N2C(=O)CCC2=O)cc1`, the inhibition is -6.4% (inactive).

On to `Cc1c(C(=O)N2CCOCC2)[nH]c2ccc(OCc3ccccc3)cc12`, for which the inhibition is 5.47% (inactive).

Consider `COc1ccc(CCNC(=O)C(=O)NCC2OCCN2S(=O)(=O)c2ccc(F)cc2)cc1OC` (stereo not given), for which the inhibition was 2.97% (inactive).

On to `Cc1ccc(S(=O)(=O)N2CCCC(C(=O)N3CCN(C)CC3)C2)cc1` (stereo not given), for which the inhibition is -6.59% (inactive). With `Oc1ccccc1C1=NN(c2ccccc2)C(c2ccccc2)C1` (stereo not given), the inhibition is 55.6% (active).

Take `O=C(/C=C/Sc1ncn[nH]1)c1ccc(Cl)cc1`: the inhibition is 32.3% (active). Take `O=C1/C(=C/c2ccc(F)cc2)SC(=S)N1CCCC(=O)N1CCCCC1CCO` (stereo not given): the inhibition is -4.46% (inactive). With `COc1ccc(C(=O)NCCc2ccc(S(N)(=O)=O)cc2)cc1OC` the figure was 21% (inactive); with `COc1ccccc1N1CCN(S(=O)(=O)c2ccc3c(c2)NC(=O)CS3)CC1`, 16.6% (inactive). Consider `Cc1ccc(CNC(=O)Cc2cn(C)c3ccccc23)cc1`, for which the inhibition was 12.6% (inactive). With `O=C(O)CCC(=O)N(Cc1ccccc1)Cc1ccccc1` the figure was -10.9% (inactive); with `COC(=O)c1nc(NC(=O)c2ccc(F)cc2)n[nH]1`, 0.673% (inactive). The result for `COc1ccc(C2CC(O)(c3ccccc3)Oc3cc(C)cc(C)c32)cc1` (stereo not given) reads 17.1% (inactive); that for `NS(=O)(=O)c1ccc(-c2ccc(/C=C3\SC(=O)NC3=O)o2)cc1`, -1.11% (inactive).

Consider `COc1cc(/C=C2\CCCc3c2nc2ccccc2c3C(=O)O)cc(Cl)c1O`, for which the inhibition was -3.8% (inactive). Regarding `OC(c1ccc(Cl)cc1)C(CN1CCOCC1)c1ccccc1` (stereo not given), the inhibition is 2.21% (inactive). Turning to `COC(=O)CN1C(=O)[C@H]2[C@@H](/C=C/c3ccccc3)N3C(=O)CN(CC4CC4)C(=O)[C@@]3(Cc3ccccc3)[C@H]2C1=O`, the inhibition was -11.8% (inactive). With `C=CCc1cc(C)ccc1OCCCn1ccnc1` the figure was -4.77% (inactive); with `O=C(NCCC1=CCCCC1)C1CCN(Cc2cnn(-c3ccccc3)c2-n2cccc2)CC1`, 31% (inactive); with `CCN(CC)CCn1cnc2c1c(=O)[nH]c(=O)n2Cc1ccccc1`, -12.7% (inactive).

Consider `C=CCNc1cnn(-c2ccc(C)cc2)c(=O)c1Cl`, for which the inhibition was 127% (active). With `COc1ccc(NC(=O)C2C3CCC(O3)C2C(=O)O)cc1OC` (stereo not given) the figure was -5.78% (inactive); with `Cn1ncc(Br)c1C(=O)NC1CCCC1`, -7.94% (inactive).

On to `Cc1cccc(NC(=O)c2cccc(C(F)(F)F)c2)c1`, for which the inhibition was 77.8% (active). The result for `CCOC(=O)C1(CCOc2ccccc2)CCN(Cc2cc(OC)c(O)cc2Cl)CC1` reads 21.9% (inactive); that for `Cc1ccnc(N2CCCC(C(=O)NC3CC3)C2)n1` (stereo not given), -10.6% (inactive); that for `COc1cnc(-c2ccccn2)nc1Oc1ccc(C(C)(C)C)cc1`, 1.11% (inactive).

As to `COc1ccc(-c2noc(COc3ccc(Cl)c(C)c3)n2)cc1`, the inhibition was 25.5% (active). With `CC/C(=N\NC(=O)c1c(C)nc2ccccn12)c1ccc(Cl)cc1` the figure was -1.53% (inactive); with `CC[C@H](C)[C@H](NC(=O)[C@H](Cc1ccc(O)cc1)NC(=O)[C@@H](NC(=O)[C@H](CCCN=C(N)N)NC(=O)[C@@H](N)CC(=O)O)C(C)C)C(=O)N[C@@H](Cc1cnc[nH]1)C(=O)N1CCC[C@H]1C(=O)N[C@@H](Cc1ccccc1)C(=O)O`, 15% (inactive). For `Nc1c(NCCc2ccccc2)c2ccccc2oc1=O`, the inhibition is 60.3% (active).
